According to PubChem BioAssay (Tox21):
Values joined by “and” are separate entries in the source; they are usually repeats but may differ in a detail not shown here. Identical values can stand only once. Inconclusive results are not listed. A call without a number means that no potency is given here. Where a structure was tested more than once in an assay, its records may differ in their call. Active and inactive are the calls of the source. Unless noted, calls come from the whole dose curve; as a rule, active = well fitted curve in the direction sought with a large enough effect in the repeat runs; inconclusive = weak or mixed curves; inactive = no such curve, though single readings can be large; an effect the other way counts as inactive or inconclusive.

Columns and labels:
[1] = qHTS assay to identify small molecule antagonists of the glucocorticoid receptor (GR) signaling pathway - cell viability counter screen (AID 720693); note: nearly all actives have a fitted effect of over 55% in size; note: potency is the fitted concentration of half-maximal effect
[2] = qHTS assay for identifying genotoxic compounds that show differential cytotoxicity against isogenic chicken DT40 cell lines with known DNA damage response pathways - wild type cell line (AID 743012); note: nearly all actives have a fitted effect of over 60% in size; note: potency is the fitted concentration of half-maximal effect
Outline: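 Quantitative HTS on parental DT40 cells: 40 h compound treatment at 37 C/5% CO2, with viability then determined by CellTiter-Glo luminescence. Values serve as the DNA repair-proficient reference for differential cytotoxicity.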

[3] = qHTS assay for identifying genotoxic compounds that show differential cytotoxicity against isogenic chicken DT40 cell lines with known DNA damage response pathways - Rev3 mutant cell line (AID 743014); note: nearly all actives have a fitted effect of over 55% in size; note: potency is the fitted concentration of half-maximal effect
[4] = qHTS assay for identifying genotoxic compounds that show differential cytotoxicity against isogenic chicken DT40 cell lines with known DNA damage response pathways - Rad54/Ku70 mutant cell line (AID 743015); note: nearly all actives have a fitted effect of over 60% in size; note: potency is the fitted concentration of half-maximal effect
[5] = qHTS assay to identify small molecule antagonists of the androgen receptor (AR) signaling pathway - cell viability counter screen (AID 743033; note: nearly all actives have a fitted effect of over 45% in size; note: potency is the fitted concentration of half-maximal effect)
[6] = qHTS assay to identify small molecule antagonists of the androgen receptor (AR) signaling pathway using the MDA cell line - cell viability counter screen (AID 743041; note: nearly all actives have a fitted effect of over 45% in size; note: potency is the fitted concentration of half-maximal effect)
Outline: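 Viability counter screen run alongside the AR antagonist reporter: cells seeded 5 h before compound, R1881 added, 16 h incubation at 37C without CO2, fluorescent CellTiter-Fluor signal quantified.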

[7] = target: Androgen receptor (Homo sapiens) (UniProt P10275); assay: qHTS assay to identify small molecule antagonists of the androgen receptor (AR) signaling pathway (AID 743035; active = well fitted inhibition curve with a large enough effect in the signal ratio in the repeat runs, not every such curve was filed as active; the % refers to the signal ratio)
Outline: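 Cell line: GeneBLAzer AR-UAS-bla GripTite (HEK293). Stimulus: R1881 added after compound. Exposure: 16 h, 37C, 5% CO2. Readout: LiveBLAzer B/G FRET fluorescence after 2 h at room temperature.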

[8] = target: Androgen receptor (Homo sapiens) (UniProt P10275); assay: qHTS assay to identify small molecule agonists of the androgen receptor (AR) signaling pathway using the MDA cell line (AID 743040; note: nearly all actives have a fitted effect of over 20% in size)
Outline: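 Luminescence from ONE-Glo, read after 30 min at room temperature, reflects MMTV-driven luciferase in MDA-kb2 cells (AR- and GR-responsive). Treatment lasted 16 h at 37C, 0% CO2.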

[9] = target: Androgen receptor (Homo sapiens) (UniProt P10275); assay: qHTS assay to identify small molecule antagonists of the androgen receptor (AR) signaling pathway using the MDA cell line (AID 743042; note: nearly all actives have a fitted effect of over 55% in size)
Outline: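 MDA-kb2 cells (human breast carcinoma, stably carrying an MMTV-luciferase reporter responsive to AR and GR) were plated at 3,000 cells/well and preincubated 5 hr at 37C, then given compound plus R1881 agonist for 16 h. ONE-Glo luminescence was read.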

[10] = target: Androgen receptor (Homo sapiens) (UniProt P10275); assay: qHTS assay to identify small molecule agonists of the androgen receptor (AR) signaling pathway (AID 743036; active = well fitted activation curve with a large enough effect in the signal ratio in the repeat runs, with a control signal flat, not every such curve was filed as active; the % refers to the signal ratio)
Outline: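 Activation was read as beta-lactamase FRET signal from LiveBLAzer B/G substrate, added for 2 h at room temperature. Before that, GeneBLAzer AR-UAS-bla GripTite (HEK293) cells had 16 h compound exposure at 37C.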

Sequence of Androgen receptor (Homo sapiens) (P10275 whole entry, looked up): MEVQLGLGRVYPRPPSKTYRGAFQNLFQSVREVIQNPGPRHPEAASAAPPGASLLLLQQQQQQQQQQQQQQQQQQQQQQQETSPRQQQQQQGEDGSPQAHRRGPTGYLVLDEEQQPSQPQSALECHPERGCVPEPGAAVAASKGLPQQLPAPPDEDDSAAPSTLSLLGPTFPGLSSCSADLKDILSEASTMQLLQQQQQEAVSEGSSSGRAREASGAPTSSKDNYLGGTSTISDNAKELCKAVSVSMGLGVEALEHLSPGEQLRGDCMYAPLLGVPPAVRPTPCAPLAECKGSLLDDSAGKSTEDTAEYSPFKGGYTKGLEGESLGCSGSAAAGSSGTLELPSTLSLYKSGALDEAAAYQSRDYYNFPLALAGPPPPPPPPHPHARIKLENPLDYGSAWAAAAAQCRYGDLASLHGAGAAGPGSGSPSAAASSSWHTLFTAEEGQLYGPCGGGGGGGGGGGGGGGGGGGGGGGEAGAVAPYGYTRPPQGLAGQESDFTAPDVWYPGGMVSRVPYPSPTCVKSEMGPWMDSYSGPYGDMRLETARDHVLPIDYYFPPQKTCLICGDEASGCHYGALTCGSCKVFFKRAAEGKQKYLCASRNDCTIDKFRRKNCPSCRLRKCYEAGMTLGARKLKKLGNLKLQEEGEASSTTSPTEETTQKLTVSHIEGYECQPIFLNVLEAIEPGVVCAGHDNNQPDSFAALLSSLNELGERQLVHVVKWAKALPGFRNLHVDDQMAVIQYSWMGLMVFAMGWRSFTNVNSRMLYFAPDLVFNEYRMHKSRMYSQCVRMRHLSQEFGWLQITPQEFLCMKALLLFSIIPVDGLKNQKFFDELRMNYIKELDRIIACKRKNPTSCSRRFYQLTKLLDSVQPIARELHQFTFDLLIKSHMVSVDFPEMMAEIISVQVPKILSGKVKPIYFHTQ

Row | SMILES | Potency [1] | Potency [2] | Potency [3] | Potency [4] | Potency [5] | Potency [6] | Potency [7] | Potency [8] | outcome [9] | outcome [10]
1 | CCC(Cl)[N+](=O)[O-] (stereo not given) | inactive | inactive | inactive | inactive | inactive | inactive |  |  |  | 
2 | CCNc1nc(NC(C)C)nc(OC)n1 | inactive | inactive | inactive | inactive | inactive | inactive |  |  |  | 
3 | C=C(C)[C@@H]1CC=C(C=O)CC1 | inactive | 54.5 µM (active) | 61.1 µM (active) | 54.5 µM (active) | inactive | inactive |  |  |  | 
4 | O=C1CN=C(c2ccccc2)c2cc([N+](=O)[O-])ccc2N1 | inactive | inactive | inactive | inactive | inactive | inactive |  |  |  | 
5 | Cc1cccc(C#N)c1 | inactive | inactive | inactive | inactive | inactive | inactive |  |  |  | 
6 | Fc1ccc(C2(Cn3cncn3)OC2c2ccccc2Cl)cc1 (stereo not given) | inactive | 15.4 µM (active) | 34.4 µM (active) | 27.3 µM (active) |  | inactive |  |  |  | 
7 | ClC(Br)Br | inactive | inactive | inactive | inactive | inactive | inactive |  |  |  | 
8 | [As]#[In] | inactive | inactive | inactive | inactive | inactive | inactive |  |  |  | 
9 | O=S(=O)(O)C(F)(F)C(F)(F)C(F)(F)C(F)(F)C(F)(F)C(F)(F)F | inactive | inactive | inactive | inactive | inactive | inactive |  |  |  | 
10 | CCN(CC)c1nc(C)cc(OP(=S)(OC)OC)n1 | inactive | 48.6 µM (active) | 48.6 µM (active) | 48.6 µM (active) | inactive | inactive |  |  |  | 
11 | O=[N+]([O-])c1cc(Cl)c(Cl)c(Cl)c1 | inactive | inactive | inactive | inactive | inactive | inactive |  |  |  | 
12 | COc1ccc(C(=O)N2CCCC2=O)cc1 | inactive | inactive | inactive | inactive | 0.0085 µM (active) | inactive |  |  |  | 
13 | CCOC(=O)/C=C(C)/C=C/C[C@@H](C)CCCC(C)C | inactive | 30.6 µM (active) | 54.5 µM (active) | inactive and 43.3 µM (active) | inactive | inactive |  |  |  | 
14 | COC(=O)c1ccccc1S(=O)(=O)NC(=O)Nc1nc(C)cc(C)n1 | inactive | inactive | inactive |  | inactive | inactive |  |  |  | 
15 | CCCCOC(=O)c1ccccc1C(=O)O | inactive | inactive | inactive |  | inactive | inactive | inactive | inactive | inactive | 
16 | O=C(O)c1cccc(Cl)c1 | inactive | inactive | inactive |  | inactive | inactive |  |  |  | 
17 | CC(C)[N+](=O)[O-] | inactive | inactive | inactive |  | inactive | inactive |  |  |  | 
18 | NC(=S)C(N)=S | inactive | inactive | inactive |  | inactive | inactive |  |  |  | 
19 | COc1cccc2c1cc([N+](=O)[O-])c1c(C(=O)O)cc3c(c12)OCO3 | 12.3 µM (active) | 0.77 µM (active) | 0.137 µM (active) |  | 12.3 µM (active) | 34.4 µM (active) |  |  |  | 
20 | CCCCOC(=O)c1ccccc1N | inactive | inactive | inactive |  | inactive | inactive |  |  |  | 
21 | O=C(CCCN1CCC(n2c(=O)[nH]c3ccccc32)CC1)c1ccc(F)cc1 | inactive | 12.7 µM (active) |  | 10.1 µM (active) | inactive | inactive | inactive | inactive | inactive | inactive

Row | SMILES | Potency [1] | Potency [2] | Potency [3] | Potency [4] | Potency [5] | Potency [6] | Potency [7] | Potency [8] | outcome [9] | outcome [10]
22 | CC(CC(C#N)(c1ccccc1)c1ccccc1)N(C)C (stereo not given) | inactive | 30.5 µM (active) | 54.2 µM (active) |  | inactive | inactive |  |  |  | 
23 | CC1(C)C(=O)NC(=O)NC1=O | inactive | inactive | inactive |  | inactive | inactive |  |  |  | 
24 | CN(C)CCc1ccc(O)cc1 | inactive | inactive | inactive |  |  | inactive |  |  |  | 
25 | CN1C(=S)CN=C(c2ccccc2)c2cc(Cl)ccc21 | inactive | 23.7 µM (active) |  | 29.8 µM (active) | inactive |  |  |  |  | 
26 | CCCCOC(=O)[C@@H](C)Oc1ccc(Oc2ccc(C#N)cc2F)cc1 | inactive | 34.2 µM (active) | 30.5 µM (active) |  | inactive | inactive |  |  |  | 
27 | CCC1(c2ccccc2)C(=O)N=C(O)NC1=O (stereo not given) | inactive | inactive | inactive |  | inactive | inactive |  |  |  | 
28 | CN(N=O)C(N)=O | inactive | inactive | inactive |  | inactive | inactive |  |  |  | 
29 | C=C(C)CN(CC)c1c([N+](=O)[O-])cc(C(F)(F)F)cc1[N+](=O)[O-] | inactive | inactive | inactive |  | inactive | inactive |  |  |  | 
30 | O=[N+]([O-])c1ccc2c3c(cccc13)CC2 | inactive | inactive | 19.3 µM (active) |  | inactive | inactive |  |  |  | 
31 | OCCBr | inactive | inactive | 19.4 µM (active) |  | inactive | inactive |  |  |  | 
32 | CC(=O)CCc1ccc2c(c1)OCO2 | inactive | inactive | inactive |  | inactive | inactive |  |  |  | 
33 | NC(=O)O | inactive | inactive | inactive |  | inactive | inactive |  |  |  | 
34 | NC(=O)c1cc([N+](=O)[O-])cc([N+](=O)[O-])c1 | inactive | inactive | inactive |  | inactive | inactive |  |  |  | 
35 | CCOP(=O)(OCC)OP(=O)(OCC)OCC | inactive | inactive |  | inactive | inactive | inactive | inactive | inactive | inactive | inactive
36 | CCS(=O)(=O)CCSP(=O)(OC)OC | inactive | 61.1 µM (active) | 38.6 µM (active) |  | inactive | inactive |  |  |  | 
37 | N#CC(CCc1ccc(Cl)cc1)(Cn1cncn1)c1ccccc1 (stereo not given) | inactive | 13.7 µM (active) | 13.7 µM (active) |  | 49 µM (active) |  |  | inactive |  | inactive
38 | CC(N)=S | inactive | inactive | inactive |  | inactive | inactive |  |  |  | 
39 | [O]=[Cd] | inactive | inactive | inactive |  | inactive | inactive |  |  |  | 
40 | Cc1coc2c1CCC(C)C2 (stereo not given) | inactive | inactive | inactive |  | inactive | inactive |  |  |  | 
41 | C(CCOCC1CO1)COCC1CO1 (stereo not given) | inactive | 12 µM (active) | 1.07 µM (active) |  | inactive | inactive |  |  |  | 
42 | CNC(=O)Oc1cccc(C(C)C)c1 | inactive | inactive | inactive |  | inactive | inactive |  |  |  | 

Row | SMILES | Potency [1] | Potency [2] | Potency [3] | Potency [4] | Potency [5] | Potency [6] | Potency [7] | Potency [8] | outcome [9] | outcome [10]
43 | CCOC(=O)CP(=O)(OCC)OCC | inactive | inactive | inactive |  | inactive | inactive |  |  |  | 
44 | OC(c1ccccc1)(c1ccccc1)C1CCNCC1 | inactive | 11.4 µM (active) | inactive |  | inactive | inactive |  |  |  | 
45 | CCS(=O)(=O)C(C)(C)S(=O)(=O)CC | inactive | inactive | inactive |  |  | inactive |  |  |  | 
46 | CCN(Cc1ccc(Cl)nc1)/C(=C/[N+](=O)[O-])NC | inactive | inactive | inactive |  | inactive | inactive |  |  |  | 
47 | Nc1cc2c3c(c1)C(c1ccccc1)=N[C@@H](NC(=O)c1cccnc1)C(=O)N3CC2 | inactive | inactive | inactive |  | inactive | inactive |  |  |  | 
48 | O=C(Cc1ccccc1)OCc1ccccc1 | inactive | inactive | inactive |  | inactive | inactive |  |  |  | 
49 | CC1=NNC(=O)N(/N=C/c2cccnc2)C1 | inactive | inactive |  | inactive | inactive | inactive |  |  |  | 
50 | C#CCN1C(=O)COc2cc(F)c(N3C(=O)C4=C(CCCC4)C3=O)cc21 | inactive | 61.1 µM (active) |  |  | inactive | inactive |  | inactive |  | inactive
51 | CN1CCN(C(=O)O[C@H]2c3nccnc3C(=O)N2c2ccc(Cl)cn2)CC1 | inactive | inactive |  |  | inactive | inactive |  |  |  | 
52 | N#CCNCC#N | inactive |  | inactive | inactive | inactive | inactive |  |  |  | 
53 | CN1C[C@@H](NS(=O)(=O)N(C)C)C[C@@H]2c3cccc4c3c(cn4C)C[C@H]21 | inactive | 21.1 µM (active) |  |  | inactive | inactive |  |  |  | 
54 | COc1cccc(C(=O)NN(C(=O)c2cc(C)cc(C)c2)C(C)(C)C)c1C | inactive |  | 68.6 µM (active) | 61.1 µM (active) | inactive |  |  |  |  | 
55 | O=[N+]([O-])c1cccc(O)c1 | inactive | inactive |  | inactive | inactive | inactive |  |  |  | 
56 | CC(C)(C)NCC(O)c1cc(Cl)c(N)c(Cl)c1 (stereo not given) | inactive | inactive |  | inactive |  | inactive | inactive | inactive | inactive | inactive
57 | CCC/C(=N\OCC)C1=C(O)CC(CC(C)SCC)CC1=O (stereo not given) | inactive |  | 61.5 µM (active) | 61.5 µM (active) |  | inactive |  |  |  | 
58 | Nc1c(Br)cc([N+](=O)[O-])cc1[N+](=O)[O-] | inactive | inactive |  |  | inactive |  |  | inactive | inactive | 
59 | NC1=NC(=O)C(c2ccccc2)O1 (stereo not given) | inactive | inactive |  |  | inactive | inactive |  |  |  | 
60 | Nc1cnn(-c2ccccc2)c(=O)c1Cl | inactive | inactive |  | inactive | inactive | inactive |  |  |  | 
61 | CCCCC(=O)Cl | inactive | inactive |  | inactive | inactive | inactive |  |  |  | 
62 | O=C(N[C@H]1CN2CCC1CC2)c1cc2ccoc2cn1 | inactive | inactive |  |  | inactive | inactive | inactive | inactive | inactive | inactive
63 | CNC(=O)N(C)c1nc2ccccc2s1 | inactive | inactive |  | inactive | inactive | inactive |  | inactive | inactive | 
